HCV inh: HCV inhibition; Huh7.5.1 HCVcc-Cre infection, luciferase reporter, 44 h; Potency, µM (top dose mostly 41.8 µM), without a hit: at the top dose activity change, negative = inhibition, most hits filed as inhibitors; hit rate 3.4% among 340,000; active = well fitted inhibition curve with a large enough effect; inconclusive = small, poorly fitted or top-dose-only effect, or another doubt; inactive = no such curve, though single readings can be large or run the other way; note: potency is the fitted concentration of half-maximal effect
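A cell-based infection assay in which seeded cells (1,000 per well) receive test compound after 4 h, are inoculated with HCVcc-Cre at approximately 0.5 moi, and are incubated 44 h before luminescence detection.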
Marburg entry inh: inhibitors of Marburg virus binding or cell entry; Marburg virus pseudotyped entry inhibition, cell reporter; hit rate 1.8% among 300,000; Potency, µM (doses to about 37.8 µM), for the others: top-dose activity change, negative = inhibition, usual class: inhibitors; calls by dose curve; tested in HEK293 cells; note: potency is the fitted concentration of half-maximal effect
FMDV inh: antivirals against foot and mouth disease virus; AID 1159524; hit rate 1.2% among 410,000; FMDV antiviral cell-based qHTS; Potency, µM (titrated, usually from 57.9 µM), for the others: at the top dose activity change, negative = inhibition, most hits filed as inhibitors; calls by dose curve; tested in HEK293T cells; note: read-out not given here; potency is the fitted concentration of half-maximal effect; nearly all actives have a fitted effect of over 45% in size
HCMV inh: human cytomegalovirus inhibition; hit rate 4.5% among 410,000; HFF cells, HCMV-luciferase reporter, 72 h; hits give low values; activity change, negative = inhibition, % at 57.5 µM; in the data active = activity change below about -60%; inconclusive = no clear call, values can overlap the other calls; inactive = above about -39%
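Luciferase read-out from HCMV-luciferase-infected HFFs (MOI 1 PFU/cell) 72 h post infection at 37C; compounds added after 16 h cell attachment; activity normalized between buffer-only basal and Salinomycin (10uM) inhibitor controls.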
LASV entry inh: Lassa virus entry inhibition | Lassa virus pseudotype entry inhibition, cell reporter | Potency, µM (series often up to 37.9 µM), for inactives: top-dose activity change, negative = inhibition, most hits filed as inhibitors | hit rate 1.2% among 300,000 | AID 540256; calls by dose curve; tested in HEK293 cells; note: potency is the fitted concentration of half-maximal effect; nearly all actives have a fitted effect of over 50% in size
* = called active by the depositor; ? = inconclusive; nt = no result shown; ! = not confirmed by another sample; [ ] = remark or other dose. This is a sample that favours compounds with a hit; in the whole collection about 7.9% have one here. % is set by controls: 0 for no effect and ±100 for the full control effect.

SMILES	HCV inh	Marburg entry inh	FMDV inh	HCMV inh	LASV entry inh
CCOC(=O)N1CCC(NC(=O)c2cnc3n(c2=O)CCS3)CC1	17.4%	nt	-8.1%	-60.7*	nt
Cc1ccc2nc(CN3CCN(C(=O)Nc4ccc(C)c(F)c4)CC3)oc2c1	nt	nt	-13.2%	18.5	-0.5%[46.1 µM]
COc1ccc(-c2ccc(NS(=O)(=O)c3cccc(Cl)c3)cc2)nn1	nt	nt	17.8%	-32.8	3.7%[46.1 µM]
Cc1ccccc1C(=O)Nc1cccc(NC(=O)Cn2cnc3c(=O)n(C)c(=O)n(C)c32)c1	?	?	-8.0%	-64.1*	?
CCOc1ccc(OCC)c(NC(=O)CSc2nc3cccnc3n2C)c1	6.31µM*	-21.1%	17.8µM*	-62.6*	-28.0%
COc1ccc(NC(=O)CCc2nc(C3=CCN(Cc4cccc(Cl)c4)CC3)no2)cc1OC	nt	nt	31.6µM*	-17.5	-26.8%[46.1 µM]
COc1ccc(CNc2nc3c(-c4ccccc4)nnn3c3ccccc23)cc1	nt	29.5%[46.1 µM]	5.4%	-28.7	20.1%[46.1 µM]
O=[N+]([O-])c1ccc(/C=C/c2ccc3ccccc3n2)cc1	-6.8%	?	-65.5%	?	2µM*
CCCN(C(=O)c1cc2c(=O)oc3ccccc3c2s1)c1ccccc1C	nt	9.3%[46.1 µM]	39.8µM*	-8.8	2.3%[46.1 µM]
O=C(CSc1nnc(-c2ccc(Cl)cc2)n1Cc1ccco1)Nc1ccc2c(c1)OCCO2	-24.3%	?	?	?	-14.0%
CCN(CC)c1ccc(NC(=O)CN2C(=O)CSc3ncccc32)c(C)c1	3.55µM*	nt	?	-86.4*	nt
O=C(Nc1nc2c(ccc3ccccc32)s1)c1ccco1	25.1µM*	14.6µM*	0.2%	83.1	?
Cc1cccc(CN2CCC(CNC(=O)c3c(C)oc4ncnc(N5CCCCC5)c34)CC2)c1	nt	nt	-13.7%	-9.0	21.5%[46.1 µM]
Oc1c(C(c2ccc(Cl)cc2)N2CCCC2)sc2nc(-c3ccco3)nn12 (stereo unspecified)	nt	nt	45.4%	-0.6	0.2%[46.1 µM]
CN(C)c1ccc(/C=N/NC(=O)c2ccc(Cl)cc2)cc1	-9.4%	-13.6%	nt	?	-26.3%
COc1ccc(NS(=O)(=O)c2cc(NC(=O)c3ccncc3)ccc2N2CCOCC2)cc1	-0.1%	-20.5%	73.4%	-27.3	7.3%
COc1cccc(CNC(=O)CNS(=O)(=O)c2ccc3nc(C)sc3c2)c1	nt	-4.3%[46.1 µM]	-8.5%	-39.3	?
COc1cc2c(cc1OC)C(COc1cccc(C(F)(F)F)c1)NCC2 (stereo unspecified)	?	nt	?	-71.4*	nt
COc1ccc(-n2ncc(C(=O)N3CCN(C4CCCCC4)CC3)c2C2CCN(C(=O)OC(C)(C)C)CC2)cc1	nt	nt	-11.4%	?	?
O=C(C1CCCN(c2ncnc3c2nc2n3CCCCC2)C1)N1CCN(c2ccc(Cl)cc2)CC1 (stereo unspecified)	?	?	?	-83.3*	?
Clc1ccc2c(c1)C(C1=NCCN1)c1ccccc1CS2 (stereo unspecified)	?	1.3µM*	-2.2%	-15.7	?
CC(C)COc1ccc(C(=O)Nc2cc(-c3ccccc3)no2)cc1	nt	?	20.4%	42.4	?
C=C1C(=O)O[C@H]2C1CC[C@@](C)(O)C13C=CC(C)(C21)C1(C3)C(=O)O[C@@H]2C3C(C)=CCC3[C@](C)(O)C[C@H](OC(C)=O)C21 (stereo partly specified)	0.8%	-44.7%	-24.4%	-90.3*	?
COc1ccc(CNC(=O)CCc2c(C)nc3c(c2C)c(=O)n(C)c(=O)n3C)cc1	nt	0.4%[46.1 µM]	10.3%	-0.8	3.8%[46.1 µM]
COc1ccccc1N1CCN(C(=O)c2ccccc2SCC(=O)N2CCCC2)CC1	6.7%	-19.2%	-1.2%	-25.1	-2.2%
SMILES	HCV inh	Marburg entry inh	FMDV inh	HCMV inh	LASV entry inh
CCCCCn1c2c(c(=N)c3ccccc31)CCC2	?	?	0.0%	-96.4*	?
CCOC(=O)C(=O)/C(C#N)=C/Nc1ccccc1	-3.8%	19.4%	-12.2%	0.1	-1.0%
COc1ccc(CCNc2oc(COc3ccc(Cl)cc3)nc2C#N)cc1OC	nt	?	31.6µM*	-23.0	-17.0%[46.1 µM]
Cc1ccccc1OCCC(=O)N(CC(C)C)c1c(N)n(Cc2ccccc2)c(=O)[nH]c1=O	-3.9%	nt	-22.3%	?	nt
O=C(c1cc(COc2ccc(F)cc2Cl)on1)N(Cc1ccncc1)CC1CCCO1 (stereo unspecified)	?	-14.9%[46.1 µM]	-14.7%	-61.1*	?
Nc1ncnc2c1ncn2[C@@H]1O[C@H](C(=O)NC2CC2)[C@H](O)[C@H]1O	nt	-11.3%	nt	nt	nt

Screening results deposited in PubChem BioAssay by National Center for Advancing Translational Sciences (NCATS).
